Screening data from PubChem.
The list is not random: actives were taken first. Their share in the collection is about 6.7%.
T cruzi growth-1: blocks T. cruzi growth in NIH3T3 culture; 5.9% of 77,000 active; inhibition, % at 8.34 µM; T. cruzi beta-gal in NIH3T3, GalScreen luminescence, 90 h;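 active means mean inhibition above about 93%, with at least 55% of replicates each passing it, limit read from the data, passing the limit was not always enough; inconclusive means only one of those two conditions holds; inactive means neither condition holds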
Pf Dd2 growth: P. falciparum Dd2 growth inhibition. SYBR Green, 72 h; stronger effect = lower value. activity change, % at 10 µM. 2.3% of 94,000 active; in the data active means activity change below about -80%; inconclusive means no clear call, values can overlap the other calls
C diff growth: C. difficile growth inhibition; Clostridium difficile clinical isolate growth, OD600, 24 h; stronger effect = lower value; growth activity, negative = inhibition, % at 16 µg/mL (by protocol); 0.25% of 86,000 active; AID 1259249;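 active means mean growth activity at or below -80% and every replicate also at or below -80%; inconclusive means mean at or below -80% but some replicate above -80%; inactive means mean growth activity above -80%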;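 further: 0% = DMSO wells and -100% = levofloxacin 16 µg/mL wells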
T cruzi growth-2: Trypanosoma cruzi proliferation inhibition; 72% of 5,600 active; shares compounds with T cruzi growth-1; T. cruzi beta-gal in NIH3T3, GalScreen luminescence, 90 h; inhibition, % at 8.35 µM; AID 651739;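 active means mean replicate inhibition above about 95% and at least 55% of replicates individually reaching it, limit read from the data; inconclusive means only one of the two criteria is met; inactive means neither criterion is met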
T cruzi growth-3: blocks T. cruzi growth in NIH3T3 host cells | shares compounds with T cruzi growth-1 | T. cruzi beta-gal in NIH3T3, GalScreen luminescence, 90 h | inhibition, % at 2.09 µM | 21% of 5,600 active | AID 651740;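 active means mean inhibition above about 95%, with at least 55% of replicates also reaching it, limit read from the data; inconclusive means meets just one of the two conditions; inactive means meets neither condition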;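 further: plate controls were neutral control median for no effect and positive control median for full effect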
3T3 cytotox: NIH/3T3 (mouse) viability loss. shares compounds with T cruzi growth-1. NIH/3T3 viability, CellTiter-Glo ATP luminescence, 90 h. cytotoxicity (signal decrease), % at 8.35 µM. 14% of 5,600 active;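 active means mean signal decrease across replicates above about 35% based on untreated-well scatter, with enough replicates individually passing, limit read from the data; inconclusive means no rule stated though some were filed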;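 further: 0% = median of neutral control wells and 100% = median of positive control wells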
3T3 cytotox 2: NIH/3T3 (mouse) viability loss; shares compounds with T cruzi growth-1; NIH/3T3 viability, CellTiter-Glo ATP luminescence, 90 h; inhibition, % at 24.9 µM; 56% of 5,600 active;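 active means mean loss of cell viability signal at or above a set limit, and enough replicates individually reaching it; inconclusive means meets only the mean limit or only the replicate share; inactive means meets neither condition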;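 further: 0% = median of neutral control wells and 100% = median of positive control wells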
An asterisk follows results filed as active; ? = inconclusive; . = no result shown; ! = not confirmed by another sample.

SMILES	T cruzi growth-1	Pf Dd2 growth	C diff growth	T cruzi growth-2	T cruzi growth-3	3T3 cytotox	3T3 cytotox 2
O=C(CC1CC1)N1CC2(C1)[C@H](c1ccccc1)[C@@H](CO)N2Cc1ccc(F)cc1	.	-66	-3	.	.	.	.
COc1cccc(-c2ccc3c(c2)[C@@H]2[C@@H](CCN2C(=O)C2CCCCC2)[C@@H](CO)N3)c1	.	-57	21	.	.	.	.
C/C=C/c1ccc2c(c1)O[C@H](CN(C)C(=O)Nc1ccc(F)cc1)[C@@H](C)CN([C@H](C)CO)S2(=O)=O	39	-3	10	.	.	.	.
OC[C@@H]1[C@H](c2ccc(-c3cccnc3)cc2)[C@H]2CN(Cc3ccccn3)CCCCN12	109*	-16	-5	97*	75	4	6
C[C@H](CO)N1C[C@H](C)[C@@H](CN(C)C(=O)Nc2cccc3ccccc23)OCCCC[C@H](C)Oc2ccc(NC(=O)Cc3ccccc3)cc2C1=O	35	?	-15	.	.	.	.
Cc1noc(C)c1S(=O)(=O)Nc1cccc2c1O[C@H](CN(C)Cc1ccc(-c3ccccc3)cc1)[C@H](C)CN([C@@H](C)CO)C2=O	100*	-14	9	91	61	14	11
CCC(=O)N1CCCCN2[C@@H](CO)[C@H](c3ccc(C#Cc4cccnc4)cc3)[C@@H]2C1	77	0	4	.	.	.	.
CCCC#Cc1ccc([C@H]2[C@H]3CN(S(=O)(=O)c4ccccc4C)CCCCN3[C@H]2CO)cc1	65	-8	18	.	.	.	.
C[C@@H]1CN([C@@H](C)CO)C(=O)c2cccc(NC(=O)Nc3ccc(C(F)(F)F)cc3)c2O[C@@H]1CN(C)Cc1ccc2c(c1)OCO2	?	-30	.	105*	13	-7	104*
Cc1ccc(S(=O)(=O)N(C)C[C@@H]2Oc3ncc(C#CCC(C)C)cc3C(=O)N([C@H](C)CO)C[C@H]2C)cc1	122*!	-66	-6	103*	65	5	85*
C[C@@H]1CN([C@H](C)CO)C(=O)c2c(c3ccccc3n2C)-c2ccccc2CO[C@@H]1CN(C)Cc1cccnc1	111*	?	-1	109*	53	1	51*
C[C@H]1CN([C@@H](C)CO)C(=O)c2cc(NC(=O)Nc3cccc4ccccc34)ccc2O[C@H]1CN(C)Cc1ccc(Cl)c(Cl)c1	?	-13	0	96*	74	7	8
COc1ccc(NC(=O)Nc2ccc3c(c2)C(=O)N([C@H](C)CO)C[C@H](C)[C@@H](CN(C)Cc2ccc(C(F)(F)F)cc2)OCCCC[C@H](C)O3)cc1	72	-1	6	.	.	.	.
C[C@H](CO)N1C[C@H](C)[C@H](CN(C)Cc2ccccc2)OCCCC[C@H](C)Oc2ccc(NC(=O)Nc3ccccc3)cc2C1=O	.	1	.	.	.	.	.
O=C(O)C[C@@H]1C[C@H]2c3cc(NC(=O)NC4CCCCC4)ccc3O[C@H]2[C@@H](CO)O1	-23	-4	3	.	.	.	.
COc1cccc(C(=O)Nc2ccc3c(c2)C(=O)N(C)[C@H]2CC[C@@H](CC(=O)NCc4ccccc4F)O[C@@H]2CO3)c1	18	-22	5	.	.	.	.
C[C@H]1CN([C@@H](C)CO)C(=O)CCCn2cc(nn2)CO[C@@H]1CN(C)C(=O)Cc1ccccc1	131*!	9	1	17	34	10	3
CC(=O)N[C@@H]1CC[C@@H](CC(=O)NCC2CCCCC2)O[C@H]1CO	-10	29	-1	.	.	.	.
C[C@@H]1CN([C@@H](C)CO)C(=O)c2cc(NC(=O)C3CCCCC3)ccc2O[C@H]1CN(C)Cc1ccc(-c2ccccc2)cc1	110*	-40	.	102*	100*	16	7
O=C(Nc1cccc(Cl)c1)N[C@H]1CC[C@@H](CCNC(=O)C2CCCC2)O[C@H]1CO	.	-7	-2	.	.	.	.
COc1ccc(S(=O)(=O)N(C)C[C@@H]2Oc3ccc(NC(=O)Cn4cnnn4)cc3C(=O)N([C@@H](C)CO)C[C@H]2C)cc1	-15	19	-3	.	.	.	.
O=C(C1CC1)N1CC2(C1)[C@H](c1ccccc1)[C@@H](CO)N2CC1CCCC1	.	-7	4	.	.	.	.
C[C@@H]1CCCCO[C@H](CN(C)S(=O)(=O)c2ccccc2)[C@H](C)CN([C@@H](C)CO)C(=O)c2cc(NS(=O)(=O)c3ccc(Cl)cc3)ccc2O1	118*	-15	-16	92	88	-4	-10
CC(C)CC#Cc1ccc2c(c1)O[C@@H](CN(C)S(=O)(=O)c1ccc(F)cc1)[C@H](C)CN([C@H](C)CO)S2(=O)=O	.	-67	5	.	.	.	.
COc1ccc(NC(=O)Nc2ccc3c(c2)CC(=O)N([C@@H](C)CO)C[C@H](C)[C@H](CN(C)S(=O)(=O)c2cccs2)O3)cc1	4	-13	-4	.	.	.	.
SMILES	T cruzi growth-1	Pf Dd2 growth	C diff growth	T cruzi growth-2	T cruzi growth-3	3T3 cytotox	3T3 cytotox 2
COc1ccc(NC(=O)Nc2ccc3c(c2)C(=O)N([C@@H](C)CO)C[C@@H](C)[C@@H](CN(C)S(=O)(=O)c2ccc(Cl)cc2)OCCCC[C@@H](C)O3)cc1	121*	-53	-6	105*	47	4	-5
COc1ccccc1-c1ccc2c(c1)[C@H]1[C@H](CCN1C(=O)C1CC1)[C@@H](CO)N2	98*	4	-1	107*	88	-7	1
C[C@@H]1CN([C@H](C)CO)C(=O)c2cc(C#CC3CCCCC3)cnc2O[C@@H]1CN(C)S(=O)(=O)c1ccccc1	?	-44	-2	106*	76	12	91*
CCS(=O)(=O)Nc1ccc2c(c1)C(=O)N(C)[C@@H]1CC[C@@H](CC(=O)N[C@H]3CCN(Cc4ccccc4)C3)O[C@@H]1CO2	-17	.	.	.	.	.	.
CC(C)CC#Cc1ccc2c(c1)O[C@H](CN(C)C(=O)Nc1ccccc1)[C@@H](C)CN([C@@H](C)CO)S2(=O)=O	125*	-59	3	105*	?	11	101*
C[C@@H]1CCCCO[C@@H](CN(C)S(=O)(=O)c2ccc(F)cc2)[C@@H](C)CN([C@@H](C)CO)C(=O)c2cc(NS(=O)(=O)c3cn(C)cn3)ccc2O1	.	-16	-1	.	.	.	.
COc1ccc(S(=O)(=O)N(C)C[C@H]2Oc3ccc(NC(=O)c4ccncc4)cc3C(=O)N([C@@H](C)CO)C[C@@H]2C)cc1	17	-26	-6	.	.	.	.
CCCC(=O)Nc1ccc2c(c1)C(=O)N(C)[C@@H]1CC[C@@H](CC(=O)Nc3cn(C)nc3C)O[C@H]1CO2	-27	5	-1	.	.	.	.
COc1cccc(-c2ccc3c(c2)O[C@@H](CN(C)Cc2cccnc2)[C@H](C)CN([C@H](C)CO)S3(=O)=O)c1	112*	-52	-5	?	92	56*	104*
C[C@H]1CN([C@@H](C)CO)C(=O)c2cc(C3=CCCCC3)cnc2O[C@@H]1CN(C)C(=O)NC1CCCC1	.	-16	13	.	.	.	.
